Hits are enriched below; roughly 2.3% of the tested compounds scored in any of these assays.
Nrf2 activator – activators of Nrf2 (ARE) signaling; AREc32 ARE-luciferase reporter (MCF7-derived line), luminescence, 24 h; Potency, µM (top dose mostly 46.1 µM), for inactives: at the top dose activation, most hits filed as activators; hit rate 0.31% among 410,000; note: % of control where 0% means no effect; nearly all actives have a fitted effect of over 65% in size
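Quantitative high-throughput format: AREc32 reporter cells, 1000 per well, received compound by pin transfer and were incubated 24 hr at 37 deg C, 5% CO2, before Steady-Glo luminescence detection.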
Rango dissoc inh – prevents RanGTP from dissociating the Rango-importin beta complex; O95149+P62826; Biochemical FRET Rango-importin beta, RanGTP-induced dissociation; Potency, µM (highest dose often 46.1 µM), inactives show top-dose activity change, negative = inhibition; hit rate 0.071% among 340,000; AID 540253; calls by dose curve; note: % of control where 0% means no effect; nearly all actives have a fitted effect of over 45% in size
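Rango (0.1 uM)–importin beta (0.25 uM) complex; RanGTP-RCC1 trigger; 45 min RT; CFP/YFP FRET read.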
A549 viability – kills or reduces viability of A549 cells in Nrf2 counter-screen; Potency, µM (titrated, usually from 46 µM), inactives show top-dose activity change, negative = cytotoxicity, actives largely listed as inhibitors; hit rate 0.16% among 390,000; A549 ARE-Fluc cells, CellTiter-Fluor viability, 18-24 h; AID 504648; note: % is set by controls: 0 for no effect and ±100 for the full control effect
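A549 ARE_Fluc cells in 5% FBS OPTI-MEM were exposed to compounds in concentration-response for 18-24 h at 37 deg C. Viability was read by CellTiter-Fluor fluorescence (Ex 405/Em 525) after 30 min, before the luciferase read.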
Nrf2 inh – inhibitors of Nrf2 signaling | A549 ARE-Fluc reporter, luciferase luminescence, 18-24 h | AID 504444 | Potency, µM (doses to about 46 µM), for the others: top-dose activity change, negative = inhibition, most hits filed as inhibitors | hit rate 2.1% among 360,000; note: % is set by controls: 0 for no effect and ±100 for the full control effect; nearly all actives have a fitted effect of over 60% in size
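In this cell-based qHTS, ARE-driven firefly luciferase in A549 cells reports Nrf2 activity; the luminescent signal after BugLite lysis is the measured value, with a prior CellTiter-Fluor read for cell health.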
Rango-impB inh – prevents formation of the Rango-importin beta complex; Q14974; Rango CFP/YFP FRET sensor + importin beta, 45 min; Potency, µM (highest dose often 92.2 µM), without a hit: top-dose inhibition of complex formation; hit rate 0.031% among 340,000; calls by dose curve;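 note: 0% = DMSO wells and 100% = buffer wells lacking importin beta; nearly all actives have a fitted effect of over 15% in size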
Target sequence (Q14974 whole entry, looked up): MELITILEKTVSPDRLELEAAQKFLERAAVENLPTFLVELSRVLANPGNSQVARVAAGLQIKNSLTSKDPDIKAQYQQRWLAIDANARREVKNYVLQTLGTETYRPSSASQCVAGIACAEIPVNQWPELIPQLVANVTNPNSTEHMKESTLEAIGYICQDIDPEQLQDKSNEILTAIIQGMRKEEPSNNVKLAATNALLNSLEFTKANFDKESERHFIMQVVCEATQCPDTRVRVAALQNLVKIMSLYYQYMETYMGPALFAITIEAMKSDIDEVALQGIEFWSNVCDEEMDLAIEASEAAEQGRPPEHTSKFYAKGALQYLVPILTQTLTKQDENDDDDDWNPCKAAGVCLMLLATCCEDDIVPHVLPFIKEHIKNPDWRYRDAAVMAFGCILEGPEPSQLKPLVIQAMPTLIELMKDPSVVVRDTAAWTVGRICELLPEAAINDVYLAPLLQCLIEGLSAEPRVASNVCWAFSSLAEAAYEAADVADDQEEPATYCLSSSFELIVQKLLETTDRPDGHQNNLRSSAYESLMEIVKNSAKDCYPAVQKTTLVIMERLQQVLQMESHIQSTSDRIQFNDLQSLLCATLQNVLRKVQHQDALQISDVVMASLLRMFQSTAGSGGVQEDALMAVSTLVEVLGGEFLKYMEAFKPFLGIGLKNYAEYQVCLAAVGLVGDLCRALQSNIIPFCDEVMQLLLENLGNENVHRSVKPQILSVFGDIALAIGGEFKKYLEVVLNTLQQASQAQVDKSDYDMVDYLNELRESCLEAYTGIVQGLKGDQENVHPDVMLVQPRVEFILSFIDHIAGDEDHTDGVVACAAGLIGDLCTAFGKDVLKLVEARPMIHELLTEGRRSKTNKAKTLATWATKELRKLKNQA
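FRET biosensor (snurportin 1 IBB flanked by EYFP and cerulean), 50 nM, with compound 5 min, then 0.125 microM importin beta in PBS, 1 mM DTT, 0.02% Tween-20, 0.1% BSA. CFP/YFP ratio read after 45 min at room temperature; pre-read flags interference.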
* marks the source's active call; other numbers are inactive results; u = inconclusive; x = not tested or not shown; [ ] = remark or other dose. Unless noted, calls come from the whole dose curve; as a rule, active = well fitted curve in the direction sought with a large enough effect; inconclusive = small, poorly fitted or top-dose-only effect, or another doubt; inactive = no such curve, though single readings can be large; an effect the other way counts as inactive or inconclusive. Potency is the fitted concentration of half-maximal effect.

SMILES	Nrf2 activator	Rango dissoc inh	A549 viability	Nrf2 inh	Rango-impB inh
CCOc1ccccc1NC(=O)Nc1cc2c(cc1N1CCCCC1)n(CC)c(=O)n2CC	3%	x	-19%	u	x
CNc1snc(C)c1C(=O)OCC(=O)c1cc(F)ccc1OC	u	-1%	-8%	12µM*	-4%
CCOC(=O)c1cccc(NC(=O)CCn2nc(C)c3c(C)n(-c4ccccc4)nc3c2=O)c1	0%	x	8%	-9%	x
O=C(NC(Cc1ccccc1)C(=O)O)C1CCN(S(=O)(=O)c2ccccc2C(F)(F)F)CC1 (centres undefined)	2%	0%	0%	-6%	0%
CCc1c(C)c(C#N)c2nc3ccccc3n2c1NCCCN(C)C	1%	x	x	x	x
O=[N+]([O-])c1ccccc1/C=N/Nc1nccnc1Cl	6.3µM*	-3%	0%	x	-2%
CC(=O)c1sc(NC(=O)CCS(=O)(=O)c2ccccc2)nc1C	u	6%	u	21µM*	-3%
CCN(CC)C(=O)C1CCN(S(=O)(=O)c2ccc3oc4ccccc4c3c2)CC1	0%	-11%	-4%	21µM*	-1%
O=C1CC(NS(=O)(=O)c2cccnc2)CN1c1ccc(Cl)cc1 (centres undefined)	0%	-15%	-4%	4%	4%
O=C(/C=C/c1ccco1)Nc1ccc(-c2nc3ccccc3[nH]2)cc1	u	-1%	23µM*	-5%	3%
COc1ccc(C(=O)NCCc2c[nH]c3ccccc23)cc1S(=O)(=O)N1CCCCC1C (centres undefined)	2%	-10%	-12%	-17%	u
CCOc1ccc(-n2c(C)cc(/C=C3/C(=N)N4C(=NC3=O)SN=C4S(C)(=O)=O)c2C)cc1	0%	u	u	4.6µM*	u
COc1ccc(CNC(=O)c2csc(Cc3ccc(Cl)cc3)n2)cc1	3%	-11%	9%	23µM*	1%
Cc1ccccc1S(=O)(=O)Cc1ccc(C(=O)N2CCN(c3cccc(Cl)c3)CC2)o1	0%	x	-23%	18µM*	x
CC(NC(=O)Nc1nnc(C(F)(F)F)s1)(C(F)(F)F)C(F)(F)F	0%	5%	16µM*	5.2µM*	-7%
O=C(Nc1ccccc1C(=O)Nc1nnc(C(F)(F)F)s1)c1ccccc1Cl	2%	3%	16µM*	6.5µM*	2%
CSc1ccccc1NC(=O)COc1ccccc1C	9%	-2%	6%	u	2%
COc1ccccc1-n1cnc2c(c1=O)c1nc3ccccc3nc1n2-c1ccc(C)c(C)c1	0%	-11%	u	5.8µM*	-2%
O=C(NCc1ccco1)C(c1ccncc1)N(C(=O)Cn1nnc2ccccc21)c1ccccc1F (centres undefined)	-1%	14%	-7%	-4%	-5%
Cc1cccc(OCC(=O)Nc2c(C(=O)N3CCN(c4ccccc4F)CC3)oc3ccccc23)c1	-1%	x	u	18µM*	x
COc1cccc(/C=N/NC(=O)c2cc3cc([N+](=O)[O-])ccc3s2)c1O	0%	-11%	u	15µM*	-3%
N#Cc1c(NCc2ccccc2)ccnc1NCc1cccnc1	0%	-2%	-14%	6.5µM*	-4%
O=C(O)c1ccc(N=N/C(=N\Nc2ccc(C(=O)O)cc2)c2ccccc2)cc1	-1%	13%	u	5%	u
CC(C)(C)OC(=O)N1CCN(c2ccc(CNC(=O)c3ccc(Cl)cc3)cc2)CC1	-1%	6%	-27%	10µM*	1%
CCn1c(CNC(=O)COc2ccc(C(C)C)cc2)nnc1SCC(=O)Nc1ccccc1F	0%	1%	-13%	u	1%
SMILES	Nrf2 activator	Rango dissoc inh	A549 viability	Nrf2 inh	Rango-impB inh
O=C(Nc1nnc(-c2ccccc2Cl)o1)c1ccco1	13µM*	1%	2%	x	1%
COc1ccc(N2CCN(C(=O)CCc3ccc(S(=O)(=O)NCC(C)C)cc3)CC2)cc1	3%	-1%	-24%	26µM*	-1%
CCn1c(SCc2nc3ccccc3s2)nnc1-c1cccs1	14µM*	4%	3%	u	0%
CCN(CC)S(=O)(=O)c1nnc(NC(=O)COc2ccccc2)s1	1%	x	9%	u	x
Cc1cc(/N=C/C=C2\N(C)c3ccccc3C2(C)C)n(CCC#N)n1	1%	-13%	15µM*	u	u
COc1ccc(NC(=O)Nc2cccc(OC)c2)cc1	0%	-15%	8%	26%	1%
CCC(C)NS(=O)(=O)c1ccc(S(=O)(=O)N2CCCC3(CCCCC3)C2)cc1 (centres undefined)	0%	26%	-22%	21µM*	3%
O=C1S/C(=C\C=C\c2ccco2)C(=O)N1c1ccccc1	8.9µM*	-2%	-11%	1%	0%
Cc1ccc2c(c1)c(=O)c1ccccc1n2CCCC(=O)Nc1c(F)cccc1F	0%	x	12%	-12%	x
Nc1nccc(/C=C/c2c(Cl)cccc2Cl)n1	11µM*	3%	-1%	-10%	1%
O=C(O)c1ccccc1OC1=NS(=O)(=O)c2ccccc21	x	x	-2%	14%	x
O=C(CNC(=O)c1ccc(-c2ccccc2)cc1)OC(C(=O)Nc1cc(C(F)(F)F)ccc1Cl)c1ccccc1 (centres undefined)	x	x	4%	-6%	x
Cc1ccc(NC(=O)c2sc(-n3nc(C)c(Cc4ccc5c(c4)OCO5)c3C)nc2C)cc1C	-1%	x	4%	22%	x
CN1CCN(c2ccc(Nc3ccnc4cc(Cl)ccc34)cc2)CC1	4%	7%	6.5µM*	u	u
CCOc1ccc(NC(=O)Cn2c(=O)n(CCc3ccccc3)c(=O)c3c4c(sc32)CN(C(C)=O)CC4)cc1	-1%	x	0%	6%	x
CCCCCNC(=O)c1cccc(S(=O)(=O)N2CC3(C)CC2CC(C)(C)C3)c1 (centres undefined)	0%	-14%	-17%	26µM*	-3%
O=C(NN1C(=O)C2C(c3ccccc3)C=CC(c3ccccc3)C2C1=O)c1cccc(Br)c1 (centres undefined)	11µM*	-5%	7%	-8%	7%
COC(=O)c1cc2sccc2n1CC(=O)Nc1ccc(C)cc1C	1%	x	3%	-11%	x
CCCCSCCCNC(=O)c1cn(CC)c2ccc(S(=O)(=O)N(C)C3CCCCC3)cc2c1=O	0%	x	-9%	u	x
O=C(CC1C(=O)NCCN1Cc1ccc(-c2ccccc2)cc1)NCC1CC1 (centres undefined)	2%	-3%	u	23µM*	1%
Cc1ccc(NC(=O)CNc2ccc(Cl)c(Cl)c2)cc1S(=O)(=O)N(C)C	-1%[9.22 µM]	-7%	u	12µM*	0%
Cc1csc2c(N3CCN(S(=O)(=O)c4ccc(Cl)cc4)CC3)ncnc12	-1%	-16%	5%	u	7%
O=C(Nc1cc2cccc([N+](=O)[O-])c2oc1=O)c1cccs1	10%	34%	-1%	u	-6%

Compound activity (PubChem)
